A short description of assay [1]: Confirmation and Secondary Assay for Modulators of Hemoglobin Beta Chain Splicing at IVS2 654 locus (AID 910).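 Further: per-well total GFP intensity by laser scanning cytometry after 2-day treatment; % of control where 0% means no effect.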 In outline:
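HeLa cells stably carrying EGFP interrupted by mutant beta-globin IVS2-654 intron (CMV-driven) were treated with compound for 2 days at 37C; corrected splicing was scored as total peak GFP intensity per well (488 nm excitation, 500-520 nm emission).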

In assay [2] the target is Cytochrome P450 2D6 (Homo sapiens) (UniProt P10635). Kind of assay: qHTS Assay for Inhibitors and Substrates of Cytochrome P450 2D6 (AID 891). Further: potency means the concentration at half of the fitted maximal effect; nearly all actives have a fitted effect of over 60% in size. The gist of the method: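 Luminescent read-out of luciferin formed by 5 nM human CYP2D6 demethylating 30 uM Luciferin-ME EGE (Km level) over 60 min at room temperature after NADPH regeneration addition. Data normalized to full inhibition by 1.43 uM quinidine.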
In general terms: In qHTS, concentration-response curves come from the screen itself.

Assay [3] deals with Cytochrome P450 2C19 (Homo sapiens) (UniProt P33261). Kind of assay: qHTS Assay for Inhibitors and Substrates of Cytochrome P450 2C19 (AID 899). Further: nearly all actives have a fitted effect of over 60% in size. Further: potency means the concentration at half of the fitted maximal effect. The gist of the method:
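NADPH-dependent conversion of Luciferin-H EGE (10uM, at KM) by 5nM enzyme in 50mM KPO4, 60 min at 37C following 10 min compound preincubation. Stopped with luciferin detection buffer; luminescence read after 20 min.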

Assay [4] deals with Tyrosyl-DNA phosphodiesterase 1 (Homo sapiens) (UniProt Q9NUW8). Kind of assay: Confirmation Assay for Inhibitors of Tyrosyl-DNA Phosphodiesterase (TDP1) (AID 489007). Further: potency means the concentration at half of the fitted maximal effect; nearly all actives have a fitted effect of over 40% in size. To be noted: recombinant human TDP1 enzymatic activity, dose-response. In outline:
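Compounds are preincubated 15 min at room temperature with 1 nM recombinant human Tdp1. The reaction starts on adding 15 nM FITC-phosphotyrosine DNA substrate, runs 5 min, and is detected by AlphaScreen beads after 10 min.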

Assay [5] in a line: qHTS Assay for Identification of Small Molecule Agonists for Hypoxia Response Element Signaling Pathway (AID 914; active means well fitted activation curve with a large enough effect in the signal ratio, with a control signal flat, not every such curve was filed as active; the % refers to the signal ratio; further: potency means the concentration at half of the fitted maximal effect; on activation: % of control where 0% means no effect). The settings on record: ME-180 (cervical carcinoma) HRE-bla reporter, beta-lactamase ratio, CoCl2, 17 h; activation: active compounds read high. The gist of the method: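 HRE-bla ME-180 cells, overnight plating in Opti-MEM with 0.5% dialyzed FBS; cpd titration + EC50 CoCl2, 17 h, 37 degrees Celsius; CCF4 2.5 h RT; 460/530 nm ratio; AC50.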

The target in assay [6] is Cytochrome P450 2C9 (Homo sapiens) (UniProt P11712). Put plainly: qHTS Assay for Inhibitors and Substrates of Cytochrome P450 2C9 (AID 883). Further: nearly all actives have a fitted effect of over 60% in size. Further: potency means the concentration at half of the fitted maximal effect. In outline:
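A luminogenic readout tracked human CYP2C9 (10nM) converting deoxyluciferin (100uM, at KM) in 25mM KPO4 during 60 min at 37C with regenerated NADPH. Values normalized to 57uM sulphaphenazole as complete inhibition.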

In assay [7] the target is Guanine nucleotide-binding protein G(i) subunit alpha-1 (Homo sapiens) (UniProt P63096). Kind of assay: qHTS Assay for Inhibitors of RGS12 GoLoco Motif Activity (Green Fluorophore) (AID 879).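 Further: 0% = labeled peptide with Gαi1 and full inhibition = labeled peptide alone without protein; negative values mean loss of peptide binding seen as reduced polarization.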 In outline: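 A drop in FITC polarization marked displacement of the FITC-tagged RGS12 GoLoco peptide (10 nM) from Gαi1 (50 nM). Compounds were incubated 10 min at room temperature in Tris pH 7.5 buffer containing 150 mM NaCl, 0.1 mM GDP and 0.05% NP40; unlabeled peptide titration served as control.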

A short description of assay [8]: qHTS Assay for Identification of Small Molecule Agonists for Thrombopoietin (TPO) Signaling Pathway (AID 917). Further: on the % scale 0 is the no-effect control and ±100 the full control effect. In outline:
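Ba/F3 (mouse) + hTPO receptor + GpIIb-promoter luciferase; IL-3 withdrawn overnight; compound + 26 pM TPO (EC50), 24 hrs, 37 C, 5% CO2; Steadylite luminescence, 10 min RT.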

In assay [9] the target is Muscarinic acetylcholine receptor M1 (Rattus norvegicus) (UniProt P08482). Put plainly: qHTS Assay for Antagonists of Acetylcholine Muscarinic M1 Receptor: Measurement of IP-One Response (AID 944). Further: nearly all actives have a fitted effect of over 75% in size. The gist of the method:
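Antagonist mode with rat M1 receptor transfected into CHO cells. Compound is added first for 10 min, carbachol at its EC80 follows for 30 min, and lysis reagents then allow TR-FRET detection of accumulated IP1.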

Assay [10] concerns the target Pyruvate kinase (Leishmania mexicana) (UniProt Q27686). Kind of assay: qHTS Validation Assay for Inhibitors of Leishmania Mexicana Pyruvate Kinase (AID 945).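 Further: 0% = DMSO only neutral control wells.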 In outline:
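Luminescent ATP detection (PKLight) after a 1 h room-temperature reaction of 0.2 nM LmPYK E451W mutant with 0.5 mM PEP and 0.1 mM ADP at pH 7.2. Activity is normalized to DMSO-only control wells.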

The target in assay [11] is Pyruvate kinase PKM (Homo sapiens) (UniProt P14618). Kind of assay: qHTS Assay for Activators of Human Muscle Pyruvate Kinase (AID 954; active means well fitted curve in the direction sought with a large enough effect, not every such curve was filed as active;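 further: 0% = uninhibited enzyme and -100% = no enzyme or full thiadiazolimine inhibition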). In outline:
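PKM2, human, >95% pure, 0.1 nM; PEP 0.5 mM (Km), ADP 0.1 mM; 50 mM imidazole pH 7.2, 50 mM KCl, 0.01% Tween 20, 0.05% BSA; 1 h RT; luciferase luminescence readout.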

The target of assay [12] is Alpha-galactosidase A (Homo sapiens) (UniProt P06280). Put plainly: Counterscreen for Glucocerebrosidase Inhibitors: qHTS Assay for Human alpha-Galactosidase at pH 4.5 (AID 992). Further: 0% is about no effect. In outline:
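Fluorogenic 4-MU alpha-D-galactoside (80 uM) hydrolysis, 2 nM enzyme, pH 4.5 citrate buffer + 0.005% Tween-20; 20 min RT; NaOH/glycine pH 10 stop; Ex365/Em440. Compounds titrated 0.7 nM–77 uM; Hill-equation AC50.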
(A counterscreen serves to expose hits that act by an unwanted route or on another target.)

The target of assay [13] is alpha-glucosidase (Oryza sativa, rice) (UniProt Q653V4). Put plainly: Counterscreen for Glucocerebrosidase Inhibitors: qHTS Assay for Rice alpha-Glucosidase at pH 5.0 (AID 997).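 Further: 0% = full activity with enzyme and -100% = basal without enzyme.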 The gist of the method: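 Endpoint fluorogenic assay at pH 5.0: compounds (0.7 nM to 77 uM) titrated against 4 nM rice enzyme and 400 uM 4-MU-alpha-glucoside for 20 min at room temperature; NaOH/glycine stop, read ex 365/em 440 nm, Hill-fitted AC50.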

The target in assay [14] is Dual specificity protein kinase CLK4 (Homo sapiens) (UniProt Q9HAZ1). Put plainly: qHTS Assay for Inhibitors of CDC-like Kinase 4 (Kinase-Glo Assay) (AID 1770). Further: nearly all actives have a fitted effect of over 65% in size. Further: potency means the concentration at half of the fitted maximal effect. The gist of the method: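 Readout: Kinase-Glo luminescence from ATP left after a 4.5 h room-temperature reaction of 25 nM Clk4 with 100 uM RS peptide and 1 uM ATP (final). Buffer: 25 mM Tris pH 7.5, 10 mM MgCl2.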

Assay [15] has the same target. Put plainly: qHTS Assay for Inhibitors of CDC-like Kinase 4 (ADP-Glo Assay) (AID 1771). Further: nearly all actives have a fitted effect of over 70% in size. Further: potency means the concentration at half of the fitted maximal effect. In outline:
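Compounds are pin-transferred onto substrate mix (100 uM RS peptide, 1 uM ATP), then 25 nM Clk4 is added. After 1 hr at room temperature, ADP-Glo reagent runs 45 min, detection reagent 30 min, then luminescence is read.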

The structures appear in SMILES notation. Values without a mark were called inactive. Results filed as inconclusive are left out. Active and inactive are the calls of the source. Unless noted, the call rests on the fitted dose curve; in most records, active means well fitted curve in the direction sought with a large enough effect; inconclusive means small, poorly fitted or top-dose-only effect, or another doubt; inactive means no such curve, though single readings can be large; an effect the other way counts as inactive or inconclusive.

Cytochrome P450 2C19 (Homo sapiens), sequence (P33261 whole entry, looked up): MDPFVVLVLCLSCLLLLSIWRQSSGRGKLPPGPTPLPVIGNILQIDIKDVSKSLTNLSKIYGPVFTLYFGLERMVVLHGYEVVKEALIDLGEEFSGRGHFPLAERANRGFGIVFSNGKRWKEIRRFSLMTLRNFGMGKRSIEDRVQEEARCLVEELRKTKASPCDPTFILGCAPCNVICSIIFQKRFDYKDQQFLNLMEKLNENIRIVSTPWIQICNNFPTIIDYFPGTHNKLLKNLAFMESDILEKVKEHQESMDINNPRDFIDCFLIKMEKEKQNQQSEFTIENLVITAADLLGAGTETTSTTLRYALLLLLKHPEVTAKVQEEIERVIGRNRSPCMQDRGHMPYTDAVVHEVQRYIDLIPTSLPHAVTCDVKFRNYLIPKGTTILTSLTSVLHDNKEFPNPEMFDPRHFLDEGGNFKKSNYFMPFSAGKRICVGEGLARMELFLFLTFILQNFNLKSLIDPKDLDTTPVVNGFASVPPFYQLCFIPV
Cytochrome P450 2C9 (Homo sapiens), sequence (P11712 whole entry, looked up): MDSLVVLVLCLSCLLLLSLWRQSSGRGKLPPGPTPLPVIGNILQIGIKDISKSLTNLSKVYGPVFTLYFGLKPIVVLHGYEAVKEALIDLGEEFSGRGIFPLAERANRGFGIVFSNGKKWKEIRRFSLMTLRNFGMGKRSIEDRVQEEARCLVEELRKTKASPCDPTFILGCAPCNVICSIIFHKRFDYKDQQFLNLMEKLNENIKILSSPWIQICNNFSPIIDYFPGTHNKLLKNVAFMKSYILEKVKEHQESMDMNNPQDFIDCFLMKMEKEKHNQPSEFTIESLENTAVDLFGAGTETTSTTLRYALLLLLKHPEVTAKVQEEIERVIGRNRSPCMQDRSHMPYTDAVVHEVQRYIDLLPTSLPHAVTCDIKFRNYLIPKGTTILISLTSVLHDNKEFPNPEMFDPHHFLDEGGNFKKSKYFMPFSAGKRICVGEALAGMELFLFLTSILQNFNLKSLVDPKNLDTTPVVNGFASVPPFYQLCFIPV
Dual specificity protein kinase CLK4 (Homo sapiens), sequence (Q9HAZ1 whole entry, looked up): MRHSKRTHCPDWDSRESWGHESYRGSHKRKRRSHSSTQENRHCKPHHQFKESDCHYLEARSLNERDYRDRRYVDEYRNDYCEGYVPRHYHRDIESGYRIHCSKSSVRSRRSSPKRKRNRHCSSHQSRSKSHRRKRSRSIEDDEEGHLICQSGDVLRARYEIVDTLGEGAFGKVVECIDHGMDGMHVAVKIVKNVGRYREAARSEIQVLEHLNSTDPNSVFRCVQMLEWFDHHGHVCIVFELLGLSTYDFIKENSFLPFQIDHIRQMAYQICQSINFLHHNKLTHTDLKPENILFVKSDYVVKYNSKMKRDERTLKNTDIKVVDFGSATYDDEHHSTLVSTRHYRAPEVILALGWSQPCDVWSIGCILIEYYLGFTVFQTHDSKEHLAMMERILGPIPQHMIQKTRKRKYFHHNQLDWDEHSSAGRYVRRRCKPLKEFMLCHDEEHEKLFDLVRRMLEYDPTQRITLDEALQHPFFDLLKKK
Cytochrome P450 2D6 (Homo sapiens), sequence (P10635 whole entry, looked up): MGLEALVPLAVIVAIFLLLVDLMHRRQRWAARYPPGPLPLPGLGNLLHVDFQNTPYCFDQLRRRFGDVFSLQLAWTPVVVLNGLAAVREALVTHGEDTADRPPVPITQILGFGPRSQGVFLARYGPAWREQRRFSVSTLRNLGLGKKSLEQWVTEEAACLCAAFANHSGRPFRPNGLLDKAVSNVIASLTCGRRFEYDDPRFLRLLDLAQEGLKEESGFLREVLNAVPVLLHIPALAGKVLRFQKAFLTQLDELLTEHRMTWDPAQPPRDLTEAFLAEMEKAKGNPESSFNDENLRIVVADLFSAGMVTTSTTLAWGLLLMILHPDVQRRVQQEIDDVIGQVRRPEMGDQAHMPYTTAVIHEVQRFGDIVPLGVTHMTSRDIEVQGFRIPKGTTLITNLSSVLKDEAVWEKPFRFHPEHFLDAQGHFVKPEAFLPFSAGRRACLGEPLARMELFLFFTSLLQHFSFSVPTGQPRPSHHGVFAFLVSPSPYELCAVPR
Pyruvate kinase (Leishmania mexicana), sequence (Q27686 2-499 E452W): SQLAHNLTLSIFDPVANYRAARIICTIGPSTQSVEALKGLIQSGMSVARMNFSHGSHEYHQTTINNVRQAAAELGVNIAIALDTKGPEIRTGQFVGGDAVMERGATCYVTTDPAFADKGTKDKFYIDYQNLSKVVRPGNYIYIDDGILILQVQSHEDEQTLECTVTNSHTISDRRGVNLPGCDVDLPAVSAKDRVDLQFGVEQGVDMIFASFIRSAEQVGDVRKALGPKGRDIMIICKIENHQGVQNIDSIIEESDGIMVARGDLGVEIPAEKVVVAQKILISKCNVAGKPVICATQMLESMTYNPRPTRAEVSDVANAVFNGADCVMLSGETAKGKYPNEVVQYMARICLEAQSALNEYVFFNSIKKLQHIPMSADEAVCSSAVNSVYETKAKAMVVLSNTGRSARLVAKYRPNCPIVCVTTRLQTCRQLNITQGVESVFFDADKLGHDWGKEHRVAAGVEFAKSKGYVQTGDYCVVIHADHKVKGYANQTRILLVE
Tyrosyl-DNA phosphodiesterase 1 (Homo sapiens), sequence (Q9NUW8 whole entry, looked up): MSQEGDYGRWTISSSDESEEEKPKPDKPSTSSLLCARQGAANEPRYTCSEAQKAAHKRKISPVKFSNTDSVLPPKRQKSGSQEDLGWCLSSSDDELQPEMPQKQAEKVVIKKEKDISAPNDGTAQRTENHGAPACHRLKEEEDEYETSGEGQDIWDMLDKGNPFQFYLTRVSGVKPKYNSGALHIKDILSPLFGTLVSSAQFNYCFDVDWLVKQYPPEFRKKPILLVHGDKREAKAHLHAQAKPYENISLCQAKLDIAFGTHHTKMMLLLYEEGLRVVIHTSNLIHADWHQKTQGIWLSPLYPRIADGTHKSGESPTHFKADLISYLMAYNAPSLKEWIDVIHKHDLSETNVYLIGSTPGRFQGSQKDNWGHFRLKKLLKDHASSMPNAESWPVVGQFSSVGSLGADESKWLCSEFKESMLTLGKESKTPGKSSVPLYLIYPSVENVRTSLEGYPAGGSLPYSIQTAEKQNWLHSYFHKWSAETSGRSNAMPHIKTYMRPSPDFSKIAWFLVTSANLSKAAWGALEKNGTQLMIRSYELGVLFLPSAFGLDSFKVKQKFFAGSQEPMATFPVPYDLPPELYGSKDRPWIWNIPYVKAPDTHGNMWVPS
Guanine nucleotide-binding protein G(i) subunit alpha-1 (Homo sapiens), sequence (P63096 whole entry, looked up): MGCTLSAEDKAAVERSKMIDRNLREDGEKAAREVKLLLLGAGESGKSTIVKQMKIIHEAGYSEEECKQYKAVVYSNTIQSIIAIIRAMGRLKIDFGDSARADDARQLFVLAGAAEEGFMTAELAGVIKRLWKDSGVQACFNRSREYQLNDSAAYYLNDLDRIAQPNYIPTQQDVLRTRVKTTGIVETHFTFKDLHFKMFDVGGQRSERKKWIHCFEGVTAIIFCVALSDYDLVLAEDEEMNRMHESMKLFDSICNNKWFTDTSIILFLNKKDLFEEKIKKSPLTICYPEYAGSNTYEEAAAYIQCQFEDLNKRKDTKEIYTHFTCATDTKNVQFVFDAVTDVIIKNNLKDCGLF
Muscarinic acetylcholine receptor M1 (Rattus norvegicus), sequence (P08482 whole entry, looked up): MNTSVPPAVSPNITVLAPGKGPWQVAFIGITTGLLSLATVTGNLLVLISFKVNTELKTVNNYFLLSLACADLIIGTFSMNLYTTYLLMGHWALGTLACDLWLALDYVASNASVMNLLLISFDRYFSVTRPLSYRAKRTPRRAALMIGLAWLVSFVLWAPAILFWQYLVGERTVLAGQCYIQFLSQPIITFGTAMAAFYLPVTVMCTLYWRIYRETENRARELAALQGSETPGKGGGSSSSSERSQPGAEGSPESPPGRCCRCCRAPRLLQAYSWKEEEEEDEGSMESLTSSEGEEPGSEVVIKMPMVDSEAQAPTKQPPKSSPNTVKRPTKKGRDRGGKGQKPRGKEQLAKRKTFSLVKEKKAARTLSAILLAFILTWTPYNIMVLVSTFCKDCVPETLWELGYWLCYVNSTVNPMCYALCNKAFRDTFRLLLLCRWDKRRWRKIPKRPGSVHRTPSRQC
Alpha-galactosidase A (Homo sapiens), sequence (P06280 whole entry, looked up): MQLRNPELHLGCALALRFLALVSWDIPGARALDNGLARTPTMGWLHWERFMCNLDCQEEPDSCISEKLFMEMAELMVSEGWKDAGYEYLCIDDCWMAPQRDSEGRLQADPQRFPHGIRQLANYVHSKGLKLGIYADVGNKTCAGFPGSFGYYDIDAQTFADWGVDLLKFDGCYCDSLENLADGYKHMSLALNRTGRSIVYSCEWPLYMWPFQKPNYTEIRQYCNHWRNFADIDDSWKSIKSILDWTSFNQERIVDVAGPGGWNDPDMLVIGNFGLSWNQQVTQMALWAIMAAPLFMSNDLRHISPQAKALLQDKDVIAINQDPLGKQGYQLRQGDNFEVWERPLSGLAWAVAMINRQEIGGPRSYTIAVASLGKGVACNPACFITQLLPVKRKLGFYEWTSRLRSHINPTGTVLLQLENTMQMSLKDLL
Pyruvate kinase PKM (Homo sapiens), sequence (P14618 whole entry, looked up): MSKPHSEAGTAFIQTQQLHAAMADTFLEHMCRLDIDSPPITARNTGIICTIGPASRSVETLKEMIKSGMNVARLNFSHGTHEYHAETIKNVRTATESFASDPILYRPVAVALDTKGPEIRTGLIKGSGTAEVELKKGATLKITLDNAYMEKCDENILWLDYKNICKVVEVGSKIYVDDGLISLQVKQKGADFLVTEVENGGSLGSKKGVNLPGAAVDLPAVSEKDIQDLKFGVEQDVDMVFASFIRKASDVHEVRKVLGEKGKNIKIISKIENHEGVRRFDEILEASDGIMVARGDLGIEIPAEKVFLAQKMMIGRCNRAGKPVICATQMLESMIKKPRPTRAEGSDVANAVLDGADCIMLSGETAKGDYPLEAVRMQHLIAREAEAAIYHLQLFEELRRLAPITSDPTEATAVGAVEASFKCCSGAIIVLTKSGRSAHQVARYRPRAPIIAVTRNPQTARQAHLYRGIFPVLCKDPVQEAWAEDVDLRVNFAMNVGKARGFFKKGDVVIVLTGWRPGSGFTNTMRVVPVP

On to `CNc1ncnc2ccc(-c3cccc(NS(C)(=O)=O)c3)cc12`, for which the Potency result in [1] is “inactive”.

For `c1nc(NCCN2CCOCC2)c2cc(-c3ccc4c(c3)OCO4)ccc2n1`, in assay [2], the Potency was 7.94 µM (active). The Potency result in assay [1] was “inactive”.

`COc1ccc2[nH]cc(CCNc3ccnc(-c4cccc(NS(C)(=O)=O)c4)n3)c2c1`: the Potency result in assay [1] is “inactive”.

On to `CS(=O)(=O)Nc1cccc(-c2nc(NCCN3CCOCC3)c3ccccc3n2)c1`, for which the Potency result in assay [1] was “inactive”.

As to `CC(=O)NCCNc1ncncc1-c1ccccc1C(F)(F)F`, the Potency result in assay [1] is “inactive”.

Turning to `FC(F)(F)c1ccccc1-c1cncnc1Nc1ccccc1`, the Potency in assay [3] is 7.94 µM (active). The Potency entry in assay [1] is “inactive”.

For `CN(C)Cc1ccccc1-c1nccc(NCc2cccs2)n1`, the Potency in assay [2] is 1.58 µM (active). Further, the Potency entry in [1] was “inactive”.

In the case of `CN(C)c1ccc(-c2nc(N(C)C)c3ccccc3n2)cc1`, the Potency in assay [2] was 7.94 µM (active). Also, in assay [1], the Potency entry was “inactive”.

In the case of `Cc1cccc(CNc2nc(-c3c(C)noc3C)nc3ccccc23)c1`, the Potency result in assay [1] was “inactive”.

In the case of `CN(C)C(=O)c1ccc(-c2cncnc2NCc2cccs2)cc1`, in [1], the Potency result is “inactive”. Also, the Potency in assay [4] was 1.78 µM (active).

As for `Cc1cnc(CNc2nc(-c3ccc(N(C)C)cc3)nc3ccccc23)cn1`, in assay [1], the Potency entry was “inactive”.

With `COc1ccccc1CNc1ncnc2ccc(-c3c(C)noc3C)cc12`, the Potency in assay [5] was 1.26 µM (active).

In the case of `CNc1nc(-c2ccccc2C(F)(F)F)nc2ccccc12`, the Potency entry in [1] is “inactive”.

Regarding `Cn1cccc1C(=O)N1CCC2(CCCN(Cc3ccncc3)C2)CC1`, the Potency in assay [6] was 1.58 µM (active); in assay [2], 7.94 µM (active).

As to `Cc1cnc(CNc2ncnc3ccc(-c4ccccc4CN(C)C)cc23)cn1`, in assay [2], the Potency is 2.51 µM (active). Besides, the Potency result in assay [1] is “inactive”.

For the compound `Cc1noc(C)c1-c1nc(N2CCOCC2)c2ccccc2n1`, in [1], the Potency result was “inactive”.

Regarding `FC(F)(F)c1ccccc1-c1nccc(NCc2ccccc2)n1`, in [3], the Potency is 6.31 µM (active).

For the compound `CS(=O)(=O)Nc1cccc(-c2nccc(-n3ccnc3)n2)c1`, in [1], the Potency entry is “inactive”. For the same compound, in assay [5], the activation is -11.9%.

For the compound `O=c1c(-c2ccc(F)cc2)nc2cnc(N3CCOCC3)nc2n1-c1ccccc1`, in assay [5], the Potency was 1.26 µM (active).

In the case of `Cn1cc(C(F)(F)F)nc1-c1ccc(OC[C@@H](O)CNCCOc2ccc(O)c(C(N)=O)c2)cc1`, the Potency result in assay [7] and in [9] was “inactive” each time. Besides, the compound was called inactive in [8], in assay [10], in assay [11], in [12] and in [13].

Regarding `COc1ccc(CNc2nc(-c3ccoc3)nc3ccccc23)c(OC)c1`, in assay [1], the Potency entry is “inactive”.

For `CS(=O)(=O)Nc1cccc(-c2ccc3ncnc(NCc4cccnc4)c3c2)c1`, the Potency in assay [3] is 0.0501 µM (active). The activation in assay [5] was -27.3%.

As to `COc1ccc(CNc2ncnc3ccc(-c4c(C)noc4C)cc23)c(OC)c1`, the Potency is 2 µM (active) in assay [5], 10 µM (active) in assay [14] and 15.8 µM (active) in [15].

Consider `COc1cccc(Cn2c(=O)c(-c3ccc(F)cc3)nc3cnc(N4CCOCC4)nc32)c1`, for which the Potency result in assay [3], in assay [14] and in [15] was “inactive” each time.

With `COc1cccc(Nc2ncc3nc(-c4cn(C)c5ccccc45)c(=O)n(C[C@H]4CCCO4)c3n2)c1`, the Potency entry in assay [6], in assay [14] and in [15] was “inactive” in each case.

In the case of `N[C@H](C(=O)O)c1ccc(O)c(C(=O)O)c1`, in [3], the Potency entry is “inactive”.

Regarding `O=C(O)c1cc(=O)c2cccc(O)c2[nH]1`, in assay [1], the Potency result is “inactive”.

As to `Cc1cccc(CNc2ncnc3ccc(-c4c(C)noc4C)cc23)c1`, the Potency in assay [3] is 5.01 µM (active). Moreover, in assay [1], the Potency entry is “inactive”.

Regarding `COc1cccc(-c2ccc3ncnc(NCc4ccccc4OC)c3c2)c1`, the Potency entry in assay [1] is “inactive”.

Consider `COc1ccc(-n2c(=O)c(-c3ccc(Cl)cc3)nc3cnc(N(C)C)nc32)cc1`, for which the Potency result in [14] and in assay [15] was “inactive” throughout.

On to `CS(=O)(=O)c1ccc(Cn2c3c(c4cc(F)cc(F)c42)CCC[C@H]3CC(=O)O)cc1`, for which the Potency entry in assay [6] was “inactive”.

For `N#CCCn1c(=O)c(-c2cccs2)nc2cnc(N3CCOCC3)nc21`, the activation in [5] was 21.6%. The Potency entry in [14] and in assay [15] was “inactive” in each case.

In the case of `O=C(c1cc(C(F)(F)F)cc(C(F)(F)F)c1)N1CCC2(CC1)CN(c1ccncc1)C2`, the Potency in assay [6] was 3.98 µM (active).

Turning to `COCCNc1nc(-c2ccccc2C)nc2ccccc12`, the Potency entry in assay [1] is “inactive”.

With `COc1ccc2[nH]cc(CCNc3nc(-c4cccc(C#N)c4)nc4ccccc34)c2c1`, the Potency in assay [14] is 22.4 µM (active); in assay [15], 28.2 µM (active).

The values are drawn from PubChem BioAssay (NCATS).
